# Many of the other results were omitted from the sample, so hits are more common in it than they were.
# TDP1 cell noCPT – qHTS for Inhibitors of human tyrosyl-DNA phosphodiesterase 1 (TDP1): qHTS in cells in absence of CPT | DT40 Tdp1-/- hTDP1 cells, no CPT, ATP luminescence, 48 h | Potency, µM (top dose mostly 46.2 µM), inactives show at the top dose activity change, negative = growth inhibition, actives largely listed as inhibitors | hit rate 15% among 420,000 | AID 686978, 2013; note: potency is the fitted concentration of half-maximal effect; nearly all actives have a fitted effect of over 55% in size
#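 Camptothecin absent (DMSO only). Human TDP1-complemented DT40 knockout cells, 400 cells/well, 37 °C for minimum 48 hr; ATP measured via CellTiter-Glo, 30 min dark incubation, luminescence.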
# ALOX12 inh – blocks human arachidonate 12S-lipoxygenase; purified 12hLO, xylenol orange hydroperoxide absorbance; Potency, µM (titrated, usually from 108 µM), for inactives: at the top dose activity change, negative = inhibition, hits mostly inhibitors; hit rate 1.1% among 580,000; AID 1671190; note: potency is the fitted concentration of half-maximal effect
# Target sequence (P18054 whole entry, looked up): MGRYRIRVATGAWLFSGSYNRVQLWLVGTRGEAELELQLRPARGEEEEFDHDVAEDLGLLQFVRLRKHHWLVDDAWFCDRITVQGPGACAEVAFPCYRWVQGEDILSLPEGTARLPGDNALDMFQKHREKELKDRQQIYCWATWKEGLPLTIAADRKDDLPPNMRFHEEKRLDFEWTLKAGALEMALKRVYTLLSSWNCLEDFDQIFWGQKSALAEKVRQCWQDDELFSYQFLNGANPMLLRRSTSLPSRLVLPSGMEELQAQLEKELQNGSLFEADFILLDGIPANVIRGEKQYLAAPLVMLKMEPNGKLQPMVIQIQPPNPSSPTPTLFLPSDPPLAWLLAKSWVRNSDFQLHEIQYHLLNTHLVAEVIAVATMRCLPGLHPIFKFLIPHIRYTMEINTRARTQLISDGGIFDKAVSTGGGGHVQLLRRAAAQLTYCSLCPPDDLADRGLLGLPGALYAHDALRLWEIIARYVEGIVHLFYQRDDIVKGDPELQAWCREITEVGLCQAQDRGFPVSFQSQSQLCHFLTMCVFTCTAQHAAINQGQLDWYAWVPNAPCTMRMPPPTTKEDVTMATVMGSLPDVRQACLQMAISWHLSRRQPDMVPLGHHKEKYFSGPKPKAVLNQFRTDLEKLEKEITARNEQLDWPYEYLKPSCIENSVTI
#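 Purified human 12hLO at 150 nM in 25 mM Hepes, 0.01% Triton X-100, pH 7.0, preincubated 15 min at room temperature with compound. Reaction started with 40 uM arachidonic acid, 30 min at room temperature. Hydroperoxide measured by Fe-xylenol orange, 573/405 nm absorbance ratio.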
# TDP1 cell CPT – DT40-hTDP1 cell growth loss with CPT; chicken DT40 Tdp1-/-;hTDP1 cells + 20 nM CPT, ATP luminescence, 48 h; Potency, µM (top dose mostly 46.2 µM), inactives show top-dose activity change, negative = growth inhibition, hits mostly inhibitors; hit rate 12% among 420,000; note: potency is the fitted concentration of half-maximal effect; nearly all actives have a fitted effect of over 55% in size
#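 Chicken DT40 Tdp1-/- cells stably complemented with human TDP1 were seeded at 400 cells/well in medium containing 20 nM camptothecin, exposed to pin-transferred compounds, and grown at 37 °C for at least 48 hr. Viability was read as ATP luminescence.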
# HT1080 IDH1KD tx – toxicity to HT-1080 IDH1 knockdown cells (counter line). Potency, µM (doses to about 46.1 µM), for the others: top-dose activity, negative = toxicity, most hits filed as cytotoxic. hit rate 2% among 360,000. HT-1080 IDH1 knockdown viability, ATP luminescence, 48 h. AID 686971;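 note: potency is the fitted concentration of half-maximal effect; 0% = DMSO wells and -100% = cell-free medium wells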
#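 Cytotoxicity counter-line: IDH1KD HT-1080, 48 h, CellTiter-Glo. Curves classed by r2, magnitude and activity.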
# HT1080-NT tox – kills 2HG-producing HT-1080-NT fibrosarcoma cells | HT-1080-NT fibrosarcoma viability, CellTiter-Glo ATP luminescence, 48 h | Potency, µM (titrated, usually from 46.1 µM), without a hit: at the highest dose activity, negative = less viability, actives largely listed as cytotoxic | hit rate 1.6% among 360,000 | AID 686970;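 note: NT is the 2HG producing partner of a matched IDH1 knockdown line; potency is the fitted concentration of half-maximal effect; 0% = DMSO-treated cells and -100% = media-only wells without cells; nearly all actives have a fitted effect of over 55% in size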
#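 Toxicity toward the 2HG-producing NT line was scored as %Activity, normalised to DMSO and no-cell wells, from CellTiter-Glo luminescence after 48 hours' treatment.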
# IL1B secr inh – inhibitors of inflammasome signaling (IL-1 beta secretion); THP-1 LPS/ATP IL-1B secretion, AlphaLISA, 16 h; stronger effect = lower value; activity change, % at 57.5 µM; hit rate 4.7% among 360,000; in the data active = activity change below about -50%; inconclusive = mostly about -30% to -49%
#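 Secreted IL-1B measured by AlphaLISA bead assay after 16 h compound exposure of THP-1 cells; compounds (final up to 57.5 uM) added 1 h before LPS (250 ng/mL) and ATP (1.25 mM) stimulation; lower signal means less secretion.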
# Numbers without * were called inactive; i = inactive; ? = inconclusive; . = no result shown; [ ] = remark or other dose. Unless noted, calls come from the whole dose curve; as a rule, active = well fitted curve in the direction sought with a large enough effect; inconclusive = small, poorly fitted or top-dose-only effect, or another doubt; inactive = no such curve, though single readings can be large; an effect the other way counts as inactive or inconclusive. Unless noted, % is set by controls: 0 for no effect and ±100 for the full control effect.
SMILES,TDP1 cell noCPT,ALOX12 inh,TDP1 cell CPT,HT1080 IDH1KD tx,HT1080-NT tox,IL1B secr inh
CCc1ccc(O)c(N=Cc2cccc(C)c2O)c1,20.6µM*,?,20.6µM*,?,?,22.3
COc1ccccc1-c1cc2nc(NCCc3ccncc3)ccn2n1,?,2.8%,?,8.8%,1.9%,-23.1
Cc1ccc(-c2[nH]ncc2C(=O)c2ccc(Br)cc2)c(O)c1,?,?,?,?,?,-82.0*
CC(C)c1ccc(NC(=O)C(Cc2ccccc2)n2cccc2)cc1 (stereo not given),16.4µM*,0.0%,20.6µM*,.,.,.
Cc1ccc2c(COC(=O)COc3ccc(Br)cc3)cc(=O)oc2c1C,.,6.2%,.,.,.,.
Cc1cc(-c2ccc(S(=O)(=O)Nc3ccc(Cl)cc3C)cc2)on1,3.26µM*,?,4.61µM*,.,.,.
CC1=C(C(=O)N2CCCC(N3CCN(c4cccc(C(F)(F)F)c4)CC3)C2)OCCO1 (stereo not given),?,-37.5%,?,2.6%,0.0%,1.0
Cc1c(C(C)NC(=O)CCN2CCCCCC2=O)cnn1-c1cccc(F)c1 (stereo not given),.,-7.6%,.,.,.,.
CCOCCCNC(=S)Nc1ccc2nc3n(c(=O)c2c1)CCCCC3,-25.4%,-1.7%,-17.6%,-0.4%,-3.2%,-63.8*
COc1ccc(N2CCN(CC(=O)Nc3cccc(S(=O)(=O)N4CCOCC4)c3)CC2)cc1,9.2µM*,?,?,-1.2%,-4.6%,15.8
O=C(CN1CCOCC1)NN=C(c1ccccc1)c1ccccc1,?,-4.8%,6.6%,5.9%,0.8%,15.5
Cc1cc(C(=O)Nc2cccnc2)no1,?,-4.2%,?,2.8%,3.7%,-13.0
O=C(CCl)N(c1ccccc1)c1ccccc1,1.84µM*,-10.1%,2.06µM*,5.17µM*,6.51µM*,-108.0*
Cc1cnc(C(=O)Nc2ccc(F)cc2)cn1,-18.1%,-3.1%,1.5%,2.4%,21.8%,18.9
CC(=O)c1ccc(N2CCN(c3ncc(C(F)(F)F)cc3Cl)CC2)cc1,29.1µM*,405.2%,?,-0.1%,-4.6%,?
COC(=O)c1ccc(Nc2c([N+](=O)[O-])c(=O)oc3ccccc23)cc1,?,6.4%,0.0%,-24.1%,-18.0%,-77.9*
COc1ccc(-c2nc(-c3nnn4c3COC(c3ccc(Cl)cc3)C4)no2)c(OC)c1 (stereo not given),.,11.4%,.,.,.,.
Cc1ccc2nc(-c3ccc(F)cc3)c(Cc3cccc(Cl)c3)n2c1,25.9µM*,-6.2%,20.6µM*,?,?,-1.0
C/C(=N\O)c1ccc(OCCCCCOc2ccc(/C(C)=N/O)cc2)cc1,.,-27.6%,.,.,.,.
COc1cc(C(C)=O)ccc1OCCCN1CCC(Cc2ccccc2)CC1,?,?,?,?,?,-55.4*
COC(=O)c1ccc(NS(=O)(=O)c2ccc3[nH]c4c(c3c2)CCCC4)cc1,6.51µM*,?,?,.,.,.
Cc1c(N2C(=O)CSC2c2ccc(F)cc2)c(=O)n(-c2ccccc2)n1C (stereo not given),-6.3%,140.3%,-18.6%,-7.4%,-1.5%,-8.4
CCOC(=O)c1oc2c(c1C)-c1nn(Cc3ccc(Cl)cc3)cc1CC2,20.6µM*,-18.8%,16.4µM*,.,.,.
COc1ccc(C)c2sc(=NC(=O)c3cccc(N4C(=O)CCC4=O)c3)n(C)c12,2.7%,-15.1%,-11.6%,-7.6%,-2.0%,45.7
COCCn1c(=O)sc2ccccc2c1=O,?,4.6%,20.6µM*,12.3%,?,64.7
SMILES,TDP1 cell noCPT,ALOX12 inh,TDP1 cell CPT,HT1080 IDH1KD tx,HT1080-NT tox,IL1B secr inh
CCOC(=O)[C@@H]1[C@H]2COc3ccc(Br)cc3[C@@H]2N2C(=O)N(c3ccc(C(F)(F)F)cc3)C(=O)[C@@]12C,23.1µM*,-2.5%,20.6µM*,-2.0%,2.6%,12.8
Cc1cnc(C(=O)N2CCCC(N3CCN(c4cccc(C(F)(F)F)c4)CC3)C2)cn1 (stereo not given),?,i,23.1µM*,-1.0%,-11.5%,-62.1*
CCCN(CCC)C(=O)CSc1c2c(nc3ccc(Cl)cc13)CCCC2,?,0.0%,18.4µM*,.,.,.
Cn1cccc1C(=O)N1CCC2(CCCN(c3ncccn3)C2)CC1,0.651µM*,-14.8%[57.4 µM],?,.,.,.
CCOc1ccc(C(=O)COC(=O)Cc2n[nH]c(=O)c3ccccc23)cc1,0.731µM*,0.1%,0.92µM*,5.17µM*,6.51µM*,37.9
O=C(/C=C/c1ccccc1[N+](=O)[O-])N1CCN(c2ccccc2F)CC1,0.6%,-27.2%,?,7.6%,5.2%,-5.7
O=C(Cc1cccs1)NCc1ccsc1,.,14.4%,.,.,.,.
CC(=O)N1c2ccc3ccccc3c2C(C)CC12CCCCC2 (stereo not given),?,7.3%,?,?,?,6.1
COC(=O)c1sccc1NC(=O)CC1(C(=O)O)CCCCC1,.,-4.3%,.,.,.,.
Cn1c(=O)c2c(ncn2CCC(=O)Nc2ccc(Cl)cc2)n(C)c1=O,.,3.3%,.,.,.,.
Cc1ccccc1NC(=O)Cn1c(=O)n(Cc2ccc3c(c2)OCO3)c(=O)c2ccc(C(=O)NC3CCCCC3)cc21,7.31µM*,-16.2%,5.8µM*,.,.,.
CCn1ncc(N2CCC(NC(=O)c3sccc3C)CC2)cc1=O,.,27.9%,.,.,.,.
Cc1ccc(Cl)cc1N1CCN(CCCNc2ncnc3onc(-c4ccc(Cl)cc4)c23)CC1,?,-0.2%,?,.,.,.
CC(C)Cc1ccc(C(C)CC2=CCC(CN(C)C)C2=O)cc1 (stereo not given),4.61µM*,-26.8%,4.61µM*,?,?,0.0
O=C(O)CC1(CC(=O)N2CCN3C(=O)c4cc(-c5ccsc5)ccc4NC(=O)[C@@H]3C2)CCCC1,.,3.3%,.,.,.,.
O=c1[nH]c2cc(O)ccc2c2ccccc12,.,-10.7%,.,.,.,.
COc1ccc(Br)cc1CN1CCCCCC1,-14.3%,?,28.9%,1.5%,20.3%,-8.4
CCOC(=O)c1cc(-c2ccc(C)cc2)n(CC(=O)Nc2ccc(OC)c(Cl)c2)c1C,16.4µM*,0.0%,18.4µM*,.,.,.
COC(=O)[C@@]12CCCN1[C@H](c1ccc(-c3ccccc3)cc1)[C@H]1C(=O)N(C)C(=O)[C@H]12,?,0.1%,?,1.7%,-0.1%,4.0
COC(=O)c1c(-c2ccc(S(C)(=O)=O)cc2)sc2ccc(OC)cc12,13µM*,9.9%,?,-25.3%,-6.2%,-14.9
Cc1ccc2nc(-c3ccc(Cl)cc3)c(Cc3cccc(Cl)c3)n2c1,?,0.0%,?,?,?,-11.8
Cc1cccc(NC(=S)N(CCN2CCOCC2)Cc2ccccc2F)c1,?,3.4%,?,-14.6%,0.7%,-12.6
CC(=O)Nc1cccc(C(=O)OC(C)C(=O)NCc2ccc3c(c2)OCO3)c1 (stereo not given),-0.6%,12.6%,-2.8%,-15.1%,1.2%,21.9

# Screening results from PubChem.
